Records with an inconclusive call do not appear. Calls of active or inactive are those of the source. The calls were made as follows, unless noted: active = hit-call score of the fitted dose curve at least 0.9, where 1 is the maximum; inactive = score below 0.9.
Tests used:
[1] = read-out: Interleukin-8 (IL8), CXCL8 (gene 3576); test: BSK_3C_IL8: BioMAP Diversity Plus: 3C Assay for Interleukin-8 (IL8) Biomarker Activity (AID 2283020); settings: primary human endothelial cells (HUVEC); actives raise or lower the signal
Outline: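 IL-8 was measured by ELISA in HUVEC cultures 24 h after chemical dosing, with gain or loss of signal fitted relative to DMSO. Parallel SRB total-protein staining tracked overt cytotoxicity.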

[2] = read-out: Monokine induced gamma interferon (MIG), CXCL9 (gene 4283); test: BSK_3C_MIG: BioMAP Diversity Plus: 3C Assay for Monokine induced gamma interferon (MIG) Biomarker Activity (AID 2283021); settings: primary human endothelial cells (HUVEC); actives raise or lower the signal
Outline: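 ELISA measurement of MIG in human umbilical vein endothelial cells 24 h after treatment. Cytotoxicity tracked by SRB staining in parallel cultures; gain or loss of signal fitted relative to DMSO.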

[3] = BSK_3C_SRB: Viability Assessment in the BioMAP Diversity Plus: 3C Assay (AID 2283023); settings: primary human endothelial cells (HUVEC);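 also: fitted both ways against DMSO so a hit may be signal rise or drop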
Outline: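 Primary human umbilical vein endothelial cells in the 3C system were read 24 h after compound dosing. Total protein was stained with 0.1% sulforhodamine B after 10% TCA fixation and read at 560 nm, with bidirectional fitting against DMSO as baseline.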

[4] = read-out: Matrix Metallopeptidase 1 (MMP1), MMP1 (gene 4312); test: BSK_BE3C_MMP1: BioMAP Diversity Plus: BE3C Assay for Matrix Metallopeptidase 1 (MMP1) Biomarker Activity (AID 2283024); settings: primary human bronchial epithelial cells; actives raise or lower the signal
Outline: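 ELISA measurement of MMP-1 after 24 h compound exposure of primary human bronchial epithelial cells. Changes in either direction fitted relative to DMSO; parallel SRB staining checked overt cytotoxicity.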

[5] = BSK_3C_Vis: BioMAP Diversity Plus: 3C Assay for Morphology Visualization (AID 2283025); settings: primary human endothelial cells (HUVEC);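 also: fitted both ways so gain or loss versus DMSO counts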;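 as to AC50: light microscopy image of cell morphology used as background control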
Outline: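 Light-microscopy visualization of HUVEC cultures at 24 h post-treatment, with DMSO as baseline for bidirectional fitting.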

[6] = read-out: Pselectin, SELP (gene 6403); test: BSK_4H_Pselectin: BioMAP Diversity Plus: 4H Assay for Pselectin Biomarker Activity (AID 2283026); settings: primary human endothelial cells (HUVEC); actives raise or lower the signal
Outline: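 ELISA of surface P-selectin on HUVEC, 24 h after dosing, with parallel SRB staining (0.1% after 10% TCA fixation, 560 nm) for overt cytotoxicity. Activity fitted in both directions relative to DMSO.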

[7] = BSK_4H_SRB: Viability Assessment in the BioMAP Diversity Plus: 4H Assay (AID 2283027); settings: primary human endothelial cells (HUVEC);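 also: cells exposed to compound for 24 h before staining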;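 as to AC50: curves fitted both ways versus DMSO so AC50 may be loss or gain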
Outline: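 Cytotoxicity readout: sulforhodamine B (0.1%) staining of total protein after 10% TCA fixation, measured at 560 nm in human umbilical vein endothelium at 24 h. DMSO set the baseline; fitting was bidirectional.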

[8] = BSK_BE3C_SRB: Viability Assessment in the BioMAP Diversity Plus: BE3C Assay (AID 2283028); settings: primary human bronchial epithelial cells;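 as to AC50: fitted both ways so AC50 may mark signal gain or loss versus DMSO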
Outline: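 Human primary bronchial epithelial cells were exposed to test chemicals for 24 h. Total protein in parallel cultures was then measured by staining with 0.1% sulforhodamine B after 10% TCA fixation, with absorbance read at 560 nm. Activity was fitted bidirectionally against DMSO.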

[9] = read-out: Thrombomodulin, THBD (gene 7056); test: BSK_3C_Thrombomodulin: BioMAP Diversity Plus: 3C Assay for Thrombomodulin Biomarker Activity (AID 2283029); settings: primary human endothelial cells (HUVEC); actives raise or lower the signal
Outline: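 ELISA measurement of thrombomodulin on HUVEC surface 24 h after chemical dosing; activity fitted in both directions relative to DMSO vehicle.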

[10] = read-out: Urokinase-type plasminogen activator receptor (uPAR), PLAUR (gene 5329); test: BSK_4H_uPAR: BioMAP Diversity Plus: 4H Assay for Urokinase-type plasminogen activator receptor (uPAR) Biomarker Activity (AID 2283030); settings: primary human endothelial cells (HUVEC); actives raise or lower the signal
Outline: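 Primary human umbilical vein endothelial cells were exposed to chemical for 24 h before cell-surface uPAR was quantified by ELISA. Activity was fitted bidirectionally against the DMSO negative control baseline.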

[11] = read-out: Vascular endothelial growth factor receptor 2 (Homo sapiens) (UniProt P35968); test: BSK_4H_VEGFRII: BioMAP Diversity Plus: 4H Assay for Vascular endothelial growth factor receptor 2 (VEGFR2) Biomarker Activity (AID 2283031); settings: primary human endothelial cells (HUVEC); actives raise or lower the signal
Outline: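 Primary human umbilical vein endothelial cells in the BioMAP 4H system were dosed with test chemical, and 24 h later VEGFRII was measured by ELISA. Activity was fitted bidirectionally against DMSO as negative control and baseline.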

[12] = read-out: Human Leukocyte Antigen - DR isotype (HLADR), HLA-DRA (gene 3122); test: BSK_BE3C_HLADR: BioMAP Diversity Plus: BE3C Assay for Human Leukocyte Antigen - DR isotype (HLADR) Biomarker Activity (AID 2283032); settings: primary human bronchial epithelial cells; actives raise or lower the signal
Outline: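 Cell-surface HLA-DR ELISA readout at 24 h after dosing in the BE3C primary human lung bronchial epithelial system; gain or loss of signal against DMSO, with parallel sulforhodamine B staining of total protein for overt cytotoxicity.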

[13] = read-out: Vascular cell adhesion molecule 1 (VCAM1), VCAM1 (gene 7412); test: BSK_4H_VCAM1: BioMAP Diversity Plus: 4H Assay for Vascular cell adhesion molecule 1 (VCAM1) Biomarker Activity (AID 2283033); settings: primary human endothelial cells (HUVEC); actives raise or lower the signal;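 as to outcome: cell-surface VCAM-1 protein measured by ELISA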
Outline: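 VCAM-1 ELISA read 24 h after chemical dosing of HUVEC in the BioMAP 4H system, with gain or loss of signal fitted relative to DMSO. Parallel SRB staining (560 nm) checked overt cytotoxicity.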

[14] = read-out: Interferon-gamma inducible Protein 10 (IP10), CXCL10 (gene 3627); test: BSK_BE3C_IP10: BioMAP Diversity Plus: BE3C Assay for Interferon-gamma inducible Protein 10 (IP10) Biomarker Activity (AID 2283034); settings: primary human bronchial epithelial cells; actives raise or lower the signal
Outline: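 IP-10 quantified by ELISA in human primary bronchial epithelial cell cultures at 24 hours post-dosing. Gain or loss of signal fitted relative to DMSO; parallel SRB staining assessed overt cytotoxicity.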

[15] = read-out: Transforming growth factor beta 1 (TGFb1), TGFB1 (gene 7040); test: BSK_BE3C_TGFb1: BioMAP Diversity Plus: BE3C Assay for Transforming growth factor beta 1 (TGFb1) Biomarker Activity (AID 2283036;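 also: TGF-b1 protein level measured by ELISA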); settings: primary human bronchial epithelial cells; actives raise or lower the signal
Outline: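 ELISA readout of TGF-b1 from human lung bronchial epithelial primary cells, taken 24 h post-treatment. Gain or loss of signal fitted relative to DMSO baseline, with parallel SRB staining for overt cytotoxicity.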

[16] = read-out: Plasminogen activator inhibitor-1 (PAI1), SERPINE1 (gene 5054); test: BSK_BE3C_PAI1: BioMAP Diversity Plus: BE3C Assay for Plasminogen activator inhibitor-1 (PAI1) Biomarker Activity (AID 2283037); settings: primary human bronchial epithelial cells; actives raise or lower the signal
Outline: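 PAI-1 was measured by ELISA in human primary bronchial epithelial cultures 24 h after chemical dosing, with cytotoxicity checked by SRB total-protein staining in parallel cultures. Activity was fitted in both directions relative to DMSO.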

[17] = read-out: urokinase plasminogen activator (uPA), PLAU (gene 5328); test: BSK_BE3C_uPA: BioMAP Diversity Plus: BE3C Assay for urokinase plasminogen activator (uPA) Biomarker Activity (AID 2283038); settings: primary human bronchial epithelial cells; actives raise or lower the signal;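 also: uPA protein level quantified by ELISA in cell cultures; uPA read one day after compound addition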
Outline: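 Human primary bronchial epithelial cells were exposed to chemical for 24 h, then uPA levels were measured by ELISA. Responses were fitted bidirectionally against DMSO as negative control and baseline. Parallel SRB staining of total protein gauged overt cytotoxicity.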

[18] = read-out: Urokinase-type plasminogen activator receptor (uPAR), PLAUR (gene 5329); test: BSK_BE3C_uPAR: BioMAP Diversity Plus: BE3C Assay for Urokinase-type plasminogen activator receptor (uPAR) Biomarker Activity (AID 2283039); settings: primary human bronchial epithelial cells; actives raise or lower the signal;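 also: cells exposed to compound for one day before measurement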
Outline: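 uPAR levels were measured by ELISA after 24 h compound treatment of primary human bronchial epithelial cells, fitted in both directions relative to DMSO. Parallel SRB staining served as the cytotoxicity read-out.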

[19] = read-out: Monokine induced gamma interferon (MIG), CXCL9 (gene 4283); test: BSK_BE3C_MIG: BioMAP Diversity Plus: BE3C Assay for Monokine induced gamma interferon (MIG) Biomarker Activity (AID 2283035); settings: primary human bronchial epithelial cells; actives raise or lower the signal;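 also: MIG protein measured by ELISA in BE3C cultures after 24 h of dosing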
Outline: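 hu bronchial epithelial 1° cells, 24 h cpd; MIG by ELISA; bidirectional fit, DMSO = baseline.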

[20] = target: human Vitamin D Receptor (VDR), VDR (gene 7421) (UniProt P11473); test: ATG_VDR_TRANS: Attagene TRANS-FACTORIAL HepG2 Assay for human Vitamin D Receptor (VDR) (AID 2283022; active = hit-call score of the fitted dose curve at least 0.9, where 1 is the maximum)
human Vitamin D Receptor (VDR), VDR (gene 7421), sequence (P11473 whole entry, looked up, the tested form may be a part): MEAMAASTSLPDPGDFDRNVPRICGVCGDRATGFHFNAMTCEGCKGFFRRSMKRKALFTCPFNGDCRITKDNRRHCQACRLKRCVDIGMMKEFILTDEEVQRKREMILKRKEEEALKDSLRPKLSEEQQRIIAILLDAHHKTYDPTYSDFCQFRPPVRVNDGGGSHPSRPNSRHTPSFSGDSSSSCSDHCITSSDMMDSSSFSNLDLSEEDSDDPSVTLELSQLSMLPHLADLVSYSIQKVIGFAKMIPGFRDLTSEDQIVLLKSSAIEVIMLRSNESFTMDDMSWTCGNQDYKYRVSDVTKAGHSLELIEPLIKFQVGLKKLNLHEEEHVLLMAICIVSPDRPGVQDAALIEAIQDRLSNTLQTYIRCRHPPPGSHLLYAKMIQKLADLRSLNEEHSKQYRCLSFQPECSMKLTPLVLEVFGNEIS
Outline: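 HepG2 cells were transiently transfected with multiple GAL4-UAS reporter units, so signal reflects exogenous chimeric receptor-Gal4 activity. After 24 h compound exposure, reporter mRNA was measured by RT-PCR, fluorescent labelling and capillary electrophoresis, fitted for gain of signal versus DMSO.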

SMILES: CCc1ccc(C(=O)NN(C(=O)c2cc(C)cc(C)c2)C(C)(C)C)cc1
- outcome [1]: inactive
- outcome [2]: inactive
- AC50 [3]: 11.8 µM (active)
- outcome [4]: inactive
- outcome [5]: inactive
- outcome [6]: inactive
- AC50 [7]: 17.7 µM (active)
- AC50 [8]: 15.4 µM (active)
- outcome [9]: inactive
- AC50 [10]: 24.2 µM (active)
- outcome [11]: inactive
- outcome [12]: inactive
- outcome [13]: inactive
- outcome [14]: inactive
- outcome [15]: inactive
- outcome [16]: inactive
- outcome [17]: inactive
- outcome [18]: inactive

SMILES: C[C@H]1[C@H](c2ccc(Cl)cc2)SC(=O)N1C(=O)NC1CCCCC1
- AC50 [1]: 20 µM (active)
- outcome [2]: inactive
- AC50 [4]: 12.8 µM (active)
- AC50 [5]: 15.2 µM (active)
- outcome [6]: inactive
- AC50 [7]: 20 µM (active)
- outcome [9]: inactive
- outcome [10]: inactive
- outcome [11]: inactive
- AC50 [12]: 12.6 µM (active)
- AC50 [13]: 7.61 µM (active)
- outcome [14]: inactive
- outcome [15]: inactive
- AC50 [16]: 10.6 µM (active)
- outcome [17]: inactive
- outcome [18]: inactive

SMILES: CN1CSC(=S)N(C)C1
- outcome [1]: inactive
- outcome [2]: inactive
- outcome [4]: inactive
- AC50 [5]: 13.2 µM (active)
- AC50 [6]: 6.08 µM (active)
- outcome [7]: inactive
- AC50 [9]: 5.21 µM (active)
- outcome [10]: inactive
- outcome [11]: inactive
- AC50 [12]: 20 µM (active)
- AC50 [13]: 16.9 µM (active)
- outcome [14]: inactive
- outcome [19]: inactive
- outcome [15]: inactive
- outcome [16]: inactive
- outcome [17]: inactive
- outcome [18]: inactive

SMILES: CC1(C)C(C=C(Cl)Cl)C1C(=O)OC(C#N)c1ccc(F)c(Oc2ccccc2)c1 (stereo not drawn)
- outcome [1]: inactive
- outcome [2]: inactive
- outcome [20]: inactive
- outcome [4]: inactive
- AC50 [5]: 9.8 µM (active)
- outcome [6]: inactive
- outcome [7]: inactive
- outcome [9]: inactive
- outcome [10]: inactive
- outcome [11]: inactive
- outcome [12]: inactive
- outcome [13]: inactive
- outcome [14]: inactive
- outcome [15]: inactive
- outcome [16]: inactive
- outcome [17]: inactive
- outcome [18]: inactive

SMILES: COc1cc(OC)nc(NC(=O)NS(=O)(=O)c2cc(NC=O)ccc2C(=O)N(C)C)n1
- outcome [1]: inactive
- outcome [2]: inactive
- outcome [4]: inactive
- outcome [5]: inactive
- outcome [6]: inactive
- outcome [7]: inactive
- outcome [8]: inactive
- outcome [9]: inactive
- outcome [10]: inactive
- outcome [11]: inactive
- outcome [12]: inactive
- outcome [13]: inactive
- outcome [14]: inactive
- outcome [19]: inactive
- outcome [15]: inactive
- outcome [16]: inactive
- outcome [17]: inactive
- outcome [18]: inactive

SMILES: O=[N+]([O-])c1c(Cl)c(Cl)c(Cl)c(Cl)c1Cl
- outcome [1]: inactive
- outcome [2]: inactive
- outcome [4]: inactive
- AC50 [5]: 37.5 µM (active)
- outcome [6]: inactive
- outcome [7]: inactive
- outcome [9]: inactive
- outcome [10]: inactive
- outcome [11]: inactive
- outcome [12]: inactive
- AC50 [13]: 19.3 µM (active)
- outcome [14]: inactive
- outcome [15]: inactive
- outcome [16]: inactive
- outcome [17]: inactive
- outcome [18]: inactive

SMILES: Cc1[nH]c(=O)n(C(C)(C)C)c(=O)c1Cl
- outcome [1]: inactive
- outcome [2]: inactive
- outcome [4]: inactive
- outcome [5]: inactive
- outcome [6]: inactive
- outcome [7]: inactive
- outcome [9]: inactive
- outcome [10]: inactive
- outcome [11]: inactive
- outcome [12]: inactive
- outcome [13]: inactive
- outcome [14]: inactive
- outcome [15]: inactive
- outcome [16]: inactive
- outcome [17]: inactive
- outcome [18]: inactive

From PubChem BioAssay (EPA / NIEHS)
